The list is not random: actives were taken first. Their share in the collection is about 2.2%.
TMEM16A inh: blocks the mouse calcium-activated chloride channel TMEM16A. Q8BHY3. HEK293 TMEM16A/YFP iodide influx fluorescence, ionomycin. normalized B-score (activity score, 25-100; higher = stronger inhibition) at 10 µM. 310,000 tested, 1.2% active. AID 588511;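 active = ratio plate-corrected score three or more library SD toward inhibition, starting fluorescence score within five deviations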;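 also: score derived from kinetic fluorescence span divided by baseline fluorescence per well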
M1 PAM parental: M1 PAM counterscreen hit in parental CHO-K1 cells; ATP EC20, Fluo-8 calcium fluorescence; 0% at ATP EC20, 100% at ATP max; activation, % at 3 µM; 360,000 tested, 0.02% active;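 active = activation above the run cutoff, the mean activation of all test compounds plus 3 SD, cut at about 40% in these data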;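 also: peak over basal fluorescence ratio in a 140 s read after ATP addition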
CHO-K1 Ca antag: M1 antagonist counterscreen hit in parental CHO-K1 cells; inhibition, % at 3 µM; 360,000 tested, 0.6% active; ATP-induced calcium, Fluo-8 fluorescence; AID 602250;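 active = inhibition above a per-plate cutoff, the plate's mean sample inhibition plus 3 SD, cut at about 24% in these data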;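 also: 0% = DMSO plus EC80 ATP and 100% = DMSO alone without ATP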
M1 ag parental: nonselective activator or artifact in parental CHO-K1 cells; Fluo-8 calcium fluorescence; scaled to maximal ATP response, vehicle zero; 360,000 tested, 0.48% active; activation, % at 3 µM; in the data active = activation above about 15%;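 also: untransfected CHO-K1 host cells lacking M1 receptor as counterscreen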
NTR1 agonist: agonists of human neurotensin receptor NTR1. P30989. NTR1-U2OS beta-arrestin-GFP spot imaging, agonist mode. activation, % at 20 µM. 330,000 tested, 0.17% active. AID 493036;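 active = activation at or above 40% of the spot to cytoplasm intensity ratio, with at least 20 cells analyzed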;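 also: 0% = DMSO without peptide and 100% = 100 nM NTR1 peptide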
Target sequence (P30989 whole entry, looked up): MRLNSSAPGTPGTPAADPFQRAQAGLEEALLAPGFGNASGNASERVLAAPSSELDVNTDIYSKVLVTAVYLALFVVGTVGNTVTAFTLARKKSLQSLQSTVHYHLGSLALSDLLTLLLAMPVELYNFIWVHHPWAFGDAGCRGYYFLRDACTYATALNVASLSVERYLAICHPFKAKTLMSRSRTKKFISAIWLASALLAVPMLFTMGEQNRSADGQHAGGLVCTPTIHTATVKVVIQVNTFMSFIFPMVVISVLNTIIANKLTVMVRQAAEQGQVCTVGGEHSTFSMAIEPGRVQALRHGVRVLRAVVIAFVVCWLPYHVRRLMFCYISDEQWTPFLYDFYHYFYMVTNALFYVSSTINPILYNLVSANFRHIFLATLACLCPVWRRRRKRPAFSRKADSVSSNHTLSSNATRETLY
TMEM16A act: activators or potentiators of mouse TMEM16A chloride channel; Q8BHY3; HEK293 TMEM16A/YFP-H148Q/I152L, iodide quench fluorescence; hits give low values; B-score at 10 µM; 340,000 tested, 0.3% active; AID 623877;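 active = fluorescence-ratio B-score plate-corrected deviation score at least 3 library SD below zero, with starting fluorescence score within 5 deviations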;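 also: channel opened by trigger with iodide after compound preincubation; score built on the fluorescence ratio of max minus min over baseline; more negative score means more quench and so TMEM16A activation or potentiation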
TMEM16A reconf: re-confirmation of mouse TMEM16A chloride channel inhibitors. shares compounds with TMEM16A inh. HEK293 TMEM16A/YFP-H148Q, iodide quench fluorescence; ionomycin added to raise cell calcium. inhibition, % at 10 µM. 2,300 tested, 39% active. AID 652189;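 active = mean duplicate percent inhibition, scaled so buffer wells are 0 and the reference blocker 100, over three buffer SD above buffer mean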
TMEM16A Ca cntr: calcium mobilization counter-screen hit for TMEM16A inhibitor series | shares compounds with TMEM16A inh | AID 652231 | 2,300 tested, 2% active | TMEM16A/YFP HEK293, Fluo4 calcium mobilization | calcium response (% of ionomycin), % at 10 µM;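 active = duplicate-averaged calcium signal over 20% of the ionomycin maximum, relative to buffer baseline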;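 also: each well's signal is peak minus trough fluorescence divided by its pre-addition baseline; 0% = buffer wells and 100% = ionomycin wells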
YFP-HEK293 quench: acts in parental YFP-HEK293 cells lacking TMEM16A, counter-screen. shares compounds with TMEM16A inh. iodide YFP quench, ionomycin. YFP ratio F(max-min)/F0 at 10 µM. 2,300 tested, under 10 active. AID 652233;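 active = yellow fluorescent protein signal ratio exceeding the buffer control mean by over 5 SD of those controls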;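 also: ratio is mean of duplicate wells from kinetic YFP trace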
ClC-1 rat inh: blocks the rat ClC-1 voltage-dependent chloride channel. shares compounds with TMEM16A inh. CHO ClC-1-YFP, iodide influx fluorescence quench; iodide control reads 0, buffer control 100. ratio percent, % at 10 µM. 2,300 tested, under 10 active;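 active = duplicate-mean ratio percent above the mean of iodide-only control wells, which defines zero, plus 5 of their SD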;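 also: higher percent means stronger block of ClC-1 iodide influx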
Starred values were filed as active, the others as inactive; i = inactive; . = not tested or not shown.

SMILES	TMEM16A inh	M1 PAM parental	CHO-K1 Ca antag	M1 ag parental	NTR1 agonist	TMEM16A act	TMEM16A reconf	TMEM16A Ca cntr	YFP-HEK293 quench	ClC-1 rat inh
Cc1ccc2c(NCc3ccco3)nc(NC(C)C)nc2c1	.	4	-9	5	.	.	.	.	.	.
Cc1cccc(C)c1NC(=O)C1c2ccccc2OCC(=O)N1C1CC1 (stereo not given)	.	10	-9	1	.	.	.	.	.	.
Cc1cc(C)cc(NC(=O)c2nnn(Cc3cc(C)ccc3C)c2N)c1	25*	-14	21	3	11	-4.6*	42%*	i	-1.1	-5
CC(=Nc1cccc(C)c1)c1sc2ccccc2c1O	i	9	1	1	0	i	i	i	-0.93	-10
CCCCCCn1cc(CN2CC(N3CCCC3)CS2(=O)=O)nn1 (stereo not given)	.	9	-19	1	.	.	.	.	.	.
CCc1cc(C(=O)N2CCCC(CCC(=O)N3CCN(c4ccccn4)CC3)C2)no1 (stereo not given)	i	13	-1	1	0	i	.	.	.	.
Cc1cc(C(=O)COc2ccccc2C(N)=O)c(C)n1CC1CCCO1 (stereo not given)	100*	1	18	13	4	i	20%*	i	-0.81	-33
Cc1nc(Nc2ccc(Cl)c(Cl)c2)sc1C(/C=C/c1ccc2c(c1)OCO2)=NNc1ccc([N+](=O)[O-])cc1[N+](=O)[O-]	.	16	-15	0	.	i	.	.	.	.
COc1cc(C(=O)COC(=O)c2ccncc2)cc(OC)c1OC	.	-3	5	0	-1	i	.	.	.	.
Cc1cc(C(=O)NCc2cc(F)cc3c2OCOC3)nn1C	i	2	-5	1	-1	i	.	.	.	.
Cc1cc(C(=O)NC2CCCc3c2cnn3-c2cccc(C)c2C)no1 (stereo not given)	25*	-8	3	9	2	i	i	i	-0.79	-11
COC(=O)[C@@]1(Sc2ccc(C)cc2)CC(=O)N[C@@H]1c1ccc(C(F)(F)F)cc1	.	24	-20	3	.	.	.	.	.	.
CCCN(CCC)S(=O)(=O)c1ccc2c(c1)CCCN2C(C)=O	i	11	0	4	1	i	.	.	.	.
COc1ccc(C2=NS(=O)(=O)N(C)C(C(=O)N3CCc4ccccc4C3)=C2)cc1OC	25*	14	11	8	-2	i	26%*	i	-0.93	-9
CCOc1cc(CNc2ccccc2)cc(Br)c1OCC(=O)NC(C)(C)C	25*	-2	-16	2	11	i	i	i	-0.89	-4
CCC1(C)Cc2c(sc3nc(NC)n(C)c(=O)c23)CO1 (stereo not given)	25*	5	2	4	1	i	i	i	-0.9	-10
COc1ccc(-c2c(C(F)(F)F)[nH]n3c(=O)cc(-c4ccccc4)nc23)cc1	100*	22	-5	1	2	i	49%*	i	-0.92	-18
COc1cc(C(=O)Nc2nc(-c3ccc(C)cc3)cs2)ccc1OCC(=O)N1CCOCC1	i	-14	13	5	7	i	.	.	.	.
CC1=C(C(=O)N(C)C)CC(CC(=O)NCCCN(C)C)C(=O)N1CCC1=CCCCC1 (stereo not given)	.	31	-24	1	.	.	.	.	.	.
CC1(C(=O)OCC(=O)Nc2ccc3ccccc3c2)CC1(Cl)Cl (stereo not given)	25*	-10	11	2	7	i	i	i	-0.81	-17
CC(C)COc1ccc(-c2nnc(-c3ccco3)o2)cc1	i	-4	4	0	4	i	.	.	.	.
COc1cccc(Oc2cn[nH]c2-c2ccc(OC)cc2O)c1	25*	21	-5	0	10	i	20%*	i	-1.3	-13
COc1cccc(N/C=C(\C#N)c2ccc(OCCCF)cc2)c1	100*	14	-13	-1	4	i	i	i	-0.87	-1
COC(/C(=N/O)c1ccc(Cl)cc1)c1ccccc1 (stereo not given)	100*	-17	31*	9	7	i	26%*	i	-1.3	-26
N#Cc1ccsc1NC(=O)CSc1ncn[nH]1	i	6	-13	1	1	i	.	.	.	.
SMILES	TMEM16A inh	M1 PAM parental	CHO-K1 Ca antag	M1 ag parental	NTR1 agonist	TMEM16A act	TMEM16A reconf	TMEM16A Ca cntr	YFP-HEK293 quench	ClC-1 rat inh
CCc1ccc(CN2CCN(C(=O)c3cccc(OC)c3OC)CC2)cc1	25*	11	0	2	-2	i	i	i	-0.97	1
O=C(N[C@@H](Cc1c[nH]c2ccccc12)C(=O)O)c1ccc(Cl)cc1	i	8	-12	1	0	i	.	.	.	.
Cc1nc(SCc2ccc(Cl)c(Cl)c2)ncc1C(=O)O	25*	-2	20	2	0	i	22%*	i	-0.73	-5
COC(=O)c1ccccc1NC(=O)CNc1cc(OC)c(OC)cc1C	25*	15	-4	1	2	i	i	i	-1.1	-14
Cc1nnc(SCC2=C(C(=O)O)N3C(=O)C(NC(=O)Cn4cnnn4)C3SC2)s1 (stereo not given)	i	-10	8	1	0	i	.	.	.	.
O=S(=O)(Nc1ccccc1N1CCCCC1)c1ccc(Cl)s1	i	6	-4	0	1	i	.	.	.	.
COc1ccc(Cl)cc1S(=O)(=O)N1CCC(C(=O)NC2CC2)CC1	i	6	-2	0	0	i	.	.	.	.
Cc1ccsc1C(=O)N1CCC1(C)C(=O)NCc1cccnc1 (stereo not given)	.	-5	10	0	.	.	.	.	.	.
C[C@H]1Cn2cnc(C(=O)Nc3ccccc3)c2C(=O)N1	.	5	-8	0	.	.	.	.	.	.
CCOc1ccc(-c2[nH]ncc2Oc2cccc(OC)c2)c(O)c1	100*	2	-5	0	32	i	i	i	-1	-10
OCC[C@@H]1C[C@H](O)[C@@H](O)[C@]2(CCc3ccccc3O2)O1	25*	4	-8	0	2	i	i	i	-1.1	-3

Assay outcomes: PubChem, several laboratories
